# Test results as given in PubChem BioAssay (NCI).
# Compounds without any hit were thinned out: in the full panel of roughly 79,000, 15% have a hit. Active and inactive are the calls of the source. Rule as the data show it: active = growth inhibition above about 70%; inactive = the rest.
# Key:
# [1] = NCI Yeast Anticancer Drug Screen. Data for the rad50 strain (AID 155);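 also: 0% = growth of vehicle-only cultures of the same strain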; conditions: S. cerevisiae rad50 strain growth inhibition; at 50.0 µM; hits give high values
# In short: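 Relative growth inhibition (compound vs vehicle) was measured in yeast with a defined repair-gene alteration.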
# [2] = NCI Yeast Anticancer Drug Screen. Data for the mec2-1 strain (AID 157); conditions: S. cerevisiae mec2-1 strain, at 50.0 µM, hits give high values
# In short: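 Cells of the genetically defined mec2-1 yeast strain are incubated with test compound. Inhibition of growth is calculated against vehicle-treated controls.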
# [3] = NCI Yeast Anticancer Drug Screen. Data for the sgs1 mgt1 strain (AID 161);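 also: 0% = growth of cultures given vehicle only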; conditions: S. cerevisiae sgs1 mgt1 strain, at 50.0 µM, hits give high values
# In short: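 Read-out: growth inhibition vs vehicle controls. Cells: mutant yeast strain deficient in DNA damage repair.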
# [4] = NCI Yeast Anticancer Drug Screen. Data for the cln2 rad14 strain (AID 165);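 also: 0% = growth equal to vehicle treated cultures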; conditions: S. cerevisiae cln2 rad14 strain, at 50.0 µM, hits give high values
# In short: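 The screen exposed genetically defined yeast (cln2 rad14) to test compounds and scored growth inhibition relative to vehicle-treated controls.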
# [5] = NCI Yeast Anticancer Drug Screen. Data for the bub3 strain (AID 167); conditions: S. cerevisiae bub3 mutant strain, at 50.0 µM, hits give high values
# In short: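 Screening used yeast with an engineered genetic alteration affecting cell cycle control. Compound-exposed cultures were compared with vehicle cultures, and reduced growth was taken as inhibition.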
# [6] = NCI Yeast Anticancer Drug Screen. Data for the mlh1 rad18 strain (AID 175); conditions: S. cerevisiae mlh1 rad18 strain growth inhibition; at 50.0 µM; hits give high values
# In short: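 Compound-treated yeast growth, normalised to vehicle controls. Strain bears defined DNA repair mutations.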
Structure (SMILES),growth inhibition [1],growth inhibition [2],growth inhibition [3],growth inhibition [4],growth inhibition [5],growth inhibition [6]
CCN(CC)c1nc(Cl)nc(C(N)=O)c1N,4.85% (inactive),-8.25% (inactive),-10.4% (inactive),-16.1% (inactive),-1.2% (inactive),-10.4% (inactive)
CC(=O)NC(=O)NC1=NCCC(=O)N1CCc1c[nH]c2ccccc12,4.35% (inactive),-29% (inactive),-6.3% (inactive),6.25% (inactive),-19.1% (inactive),7.2% (inactive)
O=C(OCc1ccccc1)c1ccccc1-c1c2ccc(=O)cc-2oc2cc(OCc3ccccc3)ccc12,33.4% (inactive),18% (inactive),40.9% (inactive),23.6% (inactive),21.3% (inactive),26.1% (inactive)
CCN(CC)CCCCCCCNc1nccc2ccccc12,31.1% (inactive),-2.4% (inactive),-8.4% (inactive),-23.3% (inactive),12.8% (inactive),35.4% (inactive)
COC1OC2COC(C)(C)OC2C1OS(=O)(=O)c1ccc(C)cc1 (stereo not drawn),-1.75% (inactive),12.6% (inactive),6.4% (inactive),-17.1% (inactive),-0.5% (inactive),29.6% (inactive)
O=C(O)c1ccccc1C(=O)OCC1CCc2ccccc2C1 (stereo not drawn),5.45% (inactive),26.8% (inactive),28.3% (inactive),33% (inactive),51.4% (inactive),9.2% (inactive)
COc1cc2nncc(SCc3ccc(Cl)cc3Cl)c2cc1OC,16.9% (inactive),2.9% (inactive),-1.65% (inactive),23.8% (inactive),1.2% (inactive),8.25% (inactive)
Cc1ccc(S(=O)(=O)N2c3ccccc3[C@H]3CCC=C[C@H]32)cc1,-13.2% (inactive),17.8% (inactive),-19.4% (inactive),-20.6% (inactive),30.6% (inactive),-15.4% (inactive)
CC(=O)NC(CCCNC(=O)N(C)N=O)C(=O)NCc1ccccc1 (stereo not drawn),-35% (inactive),-26.9% (inactive),-15.6% (inactive),6.9% (inactive),-21.2% (inactive),-13.3% (inactive)
Cc1ccc(/C=N/NC(N)=S)c(C)c1,8.5% (inactive),-25.4% (inactive),17.3% (inactive),-30.9% (inactive),7.15% (inactive),16.6% (inactive)
CC1(C)NN=C([N+](=O)[O-])C1c1ccccc1 (stereo not drawn),5.95% (inactive),10.7% (inactive),7.2% (inactive),-14.4% (inactive),-11% (inactive),6.65% (inactive)
OC1C=COC2COC(c3ccccc3)OC12 (stereo not drawn),4.1% (inactive),-8.95% (inactive),6.1% (inactive),-21.1% (inactive),-5.4% (inactive),10.2% (inactive)
CCOC(=O)CCCCCCC(=O)OCC,19.1% (inactive),5.35% (inactive),5.05% (inactive),1.95% (inactive),1.1% (inactive),23.4% (inactive)
N#CC1CNC(N)NC1N (stereo not drawn),-0.1% (inactive),4.8% (inactive),-8.05% (inactive),-7.95% (inactive),7.35% (inactive),1.65% (inactive)
CCn1ncc2ccc(N(CO)CO)cc21,-2.4% (inactive),22.1% (inactive),-13.6% (inactive),-20.2% (inactive),-22.6% (inactive),4.1% (inactive)
C=C1C2CC[C@@]3(CC[C@@H]4[C@@]5(C)CCC[C@@]4(CN4CCO[C@H]45)[C@@H]3C2)[C@@H]1O,-2.4% (inactive),-5.9% (inactive),11.1% (inactive),25.9% (inactive),11.2% (inactive),-5.5% (inactive)
CN1CCC(n2[nH]c(-c3ccccc3)c(Cc3ccccc3)c2=O)CC1,3.3% (inactive),-40.6% (inactive),-13.3% (inactive),10.6% (inactive),-15.1% (inactive),5.7% (inactive)
CC/C(C)=N/NS(=O)(=O)c1ccc(C)cc1,43.9% (inactive),13.2% (inactive),2.3% (inactive),16% (inactive),1.15% (inactive),42.5% (inactive)
O=C1CC2C=CC(O)C(C1)C2 (stereo not drawn),-20.3% (inactive),1.65% (inactive),-30.6% (inactive),21.1% (inactive),-58.2% (inactive),-109% (inactive)

Structure (SMILES),growth inhibition [1],growth inhibition [2],growth inhibition [3],growth inhibition [4],growth inhibition [5],growth inhibition [6]
c1ccc2c3c(ccc2c1)Oc1ccc2ccccc2c1C3CCC1c2c(ccc3ccccc23)Oc2ccc3ccccc3c21,-8.75% (inactive),-19.6% (inactive),-4.9% (inactive),1.5% (inactive),-17.2% (inactive),7.75% (inactive)
CCCCCCCCCCCCCCCCCCNC(=O)Nc1ccc(OC)cc1OC,15.4% (inactive),37% (inactive),-0.3% (inactive),3% (inactive),2.8% (inactive),13.3% (inactive)
CCCCCCCCCCCCCCS(=O)(=O)CCCl,-5.85% (inactive),-6.1% (inactive),-21.2% (inactive),-6.1% (inactive),-5.2% (inactive),-7.5% (inactive)
COc1ccc(OC)c(NC(=O)Nc2cc(Cl)ccc2C)c1,4.25% (inactive),0.65% (inactive),-2.3% (inactive),-6.1% (inactive),19.2% (inactive),4.8% (inactive)
NNc1nnc(Cl)c2c1ncn2Cc1ccccc1,-16.9% (inactive),-7.45% (inactive),23.1% (inactive),-21.4% (inactive),2.75% (inactive),20.6% (inactive)
Cc1ccc(-n2cc(-c3ccc(Cl)cc3)c3c(=N)n(N)cnc32)cc1,-12.2% (inactive),-14.2% (inactive),49.8% (inactive),26.2% (inactive),16.8% (inactive),47% (inactive)
CCCC(C(O)CC)[N+](=O)[O-] (stereo not drawn),8.65% (inactive),-16.1% (inactive),11.7% (inactive),5.35% (inactive),-6.25% (inactive),21.6% (inactive)
O=C(NCC1CC1)Nc1cccc2ccccc12,-19.1% (inactive),-3.4% (inactive),-2% (inactive),-54.7% (inactive),-14% (inactive),-5.1% (inactive)
O=S1(=O)C2C=CCC1C(Cl)CC2 (stereo not drawn),-7.7% (inactive),29.9% (inactive),36% (inactive),-24.4% (inactive),24.9% (inactive),-5.25% (inactive)
Cn1c(=O)c2c(nc(NCCOC(=S)S)n2C)n(C)c1=O,-44.8% (inactive),1.8% (inactive),-10.3% (inactive),32.5% (inactive),5.3% (inactive),15.9% (inactive)
CSc1ccc(C(=NO)c2ccc(SC)cc2)cc1,-11.4% (inactive),17.8% (inactive),-1.3% (inactive),-0.85% (inactive),-8.5% (inactive),-11.7% (inactive)
CC(C)(C)c1onc2c1C(=O)c1ccccc1-2,-3.7% (inactive),-2.55% (inactive),1.35% (inactive),-5.9% (inactive),25.9% (inactive),-2.75% (inactive)
COC(=O)[C@]12CCC(C)(C)C[C@H]1C1=CC[C@@H]3[C@@]4(C)CC[C@H](OC5OC(CO)C(O)C(O)C5OC5OC(CO)C(O)C(O)C5O)C(C)(C)[C@@H]4CC[C@@]3(C)[C@]1(C)CC2 (stereo partly drawn),89% (active),90.8% (active),91.4% (active),90% (active),90.9% (active),89.5% (active)
CC(=O)Nc1cc(F)c(N)c(F)c1,-10.9% (inactive),-4.3% (inactive),-13.3% (inactive),-5.25% (inactive),0.05% (inactive),-3.8% (inactive)
Cc1ccc(C)c2c3c(sc12)CCCC3,-7.85% (inactive),-5.4% (inactive),-7.15% (inactive),-17.2% (inactive),0.45% (inactive),2.95% (inactive)
CCSCCCCSCC,-2.85% (inactive),-34.4% (inactive),-15.7% (inactive),3.35% (inactive),6.3% (inactive),-2.2% (inactive)
Cc1ccc(C(=O)C2CC2c2ccccc2)cc1 (stereo not drawn),6.05% (inactive),-1.9% (inactive),-13.7% (inactive),-38% (inactive),-0.95% (inactive),-7% (inactive)
CN(C)N=Nc1cccc(Cl)c1,25.9% (inactive),0.6% (inactive),10.3% (inactive),16.2% (inactive),8.8% (inactive),14.2% (inactive)
COc1cc(C(=O)Nc2ccc(N3CCCCC3)cc2)cc(OC)c1OC,25.1% (inactive),9.2% (inactive),38.4% (inactive),-16.2% (inactive),14.6% (inactive),36.3% (inactive)
